# Vc quorum ag-1 = inducers of Vibrio cholerae quorum light production without autoinducers | V. cholerae BH1578 lux reporter, luminescence, 6 h | actives 0.16% (n = 350,000) | activation, % at 18.7 µM; in the data active = activation mostly above about 9.7%, no sharp cut-off
# Mtb BioA inh = BioA (M. tuberculosis) enzyme inhibition. purified M. tuberculosis BioA enzyme, plate reader. inhibition, % at 9.99 µM. actives 0.096% (n = 360,000). AID 602481; in the data active = inhibition above about 40%
# FBA Mtb inh = inhibitors of M. tuberculosis fructose-bisphosphate aldolase; P9WQA3; purified M. tuberculosis FBA, fluorescence read-out; inhibition, % at 1 µM; actives 2.3% (n = 360,000); AID 588726; in the data active = inhibition above about 27%;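 also: 0% = vehicle and 100% = reference inhibitor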
# Target sequence (P9WQA3 whole entry, looked up): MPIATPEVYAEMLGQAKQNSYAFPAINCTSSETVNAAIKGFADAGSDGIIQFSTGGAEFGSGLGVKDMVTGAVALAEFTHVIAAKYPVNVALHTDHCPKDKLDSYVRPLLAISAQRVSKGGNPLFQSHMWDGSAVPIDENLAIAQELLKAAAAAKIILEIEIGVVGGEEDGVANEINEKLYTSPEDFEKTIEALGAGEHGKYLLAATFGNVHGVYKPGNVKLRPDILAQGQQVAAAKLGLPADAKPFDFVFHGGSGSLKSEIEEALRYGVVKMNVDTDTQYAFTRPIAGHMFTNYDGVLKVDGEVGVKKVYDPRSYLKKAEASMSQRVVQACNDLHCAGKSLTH
# GDH-TPI counter = counter-screen for M. tuberculosis FBA inhibitors: GDH-TPI coupled enzymes | actives 1.2% (n = 360,000) | GDH-TPI coupled enzyme counterscreen, NADH absorbance | AID 588335 | inhibition, % at 4.8 µM; in the data active = inhibition above about 30%;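 also: 0% = DMSO wells and 100% = wells lacking the enzyme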
# Vc quorum ag-2 = inducers of V. cholerae quorum light production without autoinducers; AID 602243; shares compounds with Vc quorum ag-1; 620 tested, under 10 active; activation, % at 50 µM; V. cholerae BH1578 lux reporter, luminescence, 6 h; call rule not given here
# HeLa tox = cytotoxicity in HeLa cells at 24 hours | shares compounds with Vc quorum ag-1 | HeLa viability, CellTiter-Glo ATP luminescence | activity change, negative = cytotoxicity, % at 35 µM | 25 tested, under 10 active;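 active = signal drop with fitted half-maximal concentration at or below twice the highest valid dose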
# The depositor's hits bear a star; i = inactive; x = no result shown; + = active, no number. Rows were chosen to be rich in hits. Some 3% of all compounds tested hit in one or more screens of this group.
SMILES,Vc quorum ag-1,Mtb BioA inh,FBA Mtb inh,GDH-TPI counter,Vc quorum ag-2,others
COC(=O)c1ccc(/C=C2\CCn3c2nc2cc(C(=O)O)ccc2c3=O)cc1,-1,x,12,14,x,
CNC[C@@H]1Oc2ccc(NS(=O)(=O)c3c(C)noc3C)cc2CC(=O)N([C@H](C)CO)C[C@H]1C,x,0,x,x,x,
O=C(C[C@@H]1C[C@H]2c3cc(NC(=O)C4CCOCC4)ccc3O[C@H]2[C@H](CO)O1)NC1CCCCC1,x,0,x,x,x,
CC(OC(=O)c1ccc(-n2cnnn2)cc1)C(=O)N(C)c1ccccc1 (centres undefined),14,4,-1,0,1,
O=C(CSc1cccc2cccnc12)N/N=C/c1ccc(O)cc1,8,1,16,47*,x,
C[C@@H]1CN([C@H](C)CO)C(=O)c2cc(/C=C/c3ccccc3)cnc2O[C@@H]1CN(C)C(=O)c1cnccn1,x,-2,x,x,x,
COc1ccc(-c2cnc3c(c2)C(=O)N([C@H](C)CO)C[C@@H](C)[C@H](CN(C)C(=O)C2CC2)O3)cc1,x,-1,x,x,x,
CO[C@@H]1CN(C)C(=O)c2cc(NS(=O)(=O)c3ccc(F)cc3)ccc2OC[C@H](C)NC[C@@H]1C,x,-1,x,x,x,
Cc1ccn2cc(-c3cccc(S(=O)(=O)N4CCCCC4)c3)nc2c1,0,-1,4,-2,x,
Cc1ccc(-c2ccc([C@H]3[C@@H](CO)N4CCCCN(S(=O)(=O)c5ccccc5C)C[C@H]34)cc2)cc1,x,-4,x,x,x,
COc1ccc(C(=O)COC(=O)CNC(=O)c2ccc(Cl)cc2Cl)c(OC)c1,2,-2,-3,-2,0,
CN(C)CC(C)(C)CNC(=O)c1cc(=O)c2ccccc2o1,12,-10,3,7,0,
O=C(Cc1ccc2c(c1)CCCC2)Nc1ccccc1Br,427*,-1,0,8,28,
O=C(NC1CCCCCC1)C1c2ccccc2C(=O)N1Cc1cccnc1 (centres undefined),i,x,7,12,x,
Cc1noc(C)c1NC(=O)Nc1ccc2c(c1)C(=O)N([C@@H](C)CO)C[C@H](C)[C@@H](CN(C)C(=O)Nc1ccc3c(c1)OCO3)OCCCC[C@H](C)O2,x,-2,x,x,x,
COCCOCCn1c(CCCO)nc2ccccc21,i,2,1,14,x,
COc1ccc(-c2nc3cc([N+](=O)[O-])ccc3o2)cc1,0,x,0,2,x,
COc1ccc(/C(N)=N/OC(=O)Cc2ccccc2OC)cc1,12,0,-2,-11,1,
C[C@H]1CN([C@@H](C)CO)C(=O)c2cccc(NC(=O)C3CCCCC3)c2O[C@H]1CN(C)CC1CC1,x,-3,x,x,x,
O=C(C[C@H]1C[C@H]2c3cc(NC(=O)Nc4ccc(C(F)(F)F)cc4)ccc3O[C@H]2[C@H](CO)O1)NCc1cccnc1,x,-1,x,x,x,
Cc1cccc(NC(=O)CSc2nc(=O)n(CCN3CCOCC3)c3c2CCCC3)c1C,2,2,2,3,0,
CCc1ccc2c(c1)c1nnc(NN)nc1n2CC,135*,1,1,10,106,
COc1cccc(Cn2c3ccc(NC(=O)CC(C)C(F)(F)F)cc3c(=O)n2C)c1 (centres undefined),i,-3,143*,9,x,
C[C@@H]1CN([C@H](C)CO)C(=O)c2cccc(NC(=O)c3cnccn3)c2O[C@@H]1CN(C)CC1CC1,x,-3,x,x,x,
COc1ccc(Br)cc1C(=O)N/N=C/c1cccnc1,i,24,-3,2,x,
SMILES,Vc quorum ag-1,Mtb BioA inh,FBA Mtb inh,GDH-TPI counter,Vc quorum ag-2,others
O=C(Cc1ccccc1)N1C[C@H]2[C@@H](c3ccccc31)[C@H](CO)N2C(=O)C1CCCCC1,x,-2,x,x,x,
COc1ccc(NC(=O)CN(C)C(=O)c2cccc(S(=O)(=O)N3CCN(C)CC3)c2)cc1,9,-4,0,-2,0,
CC(C)c1ccc(C(=O)OCC(=O)NC2CCCC2)cc1,+,-1,0,6,i,
CC(=O)N1CCN(C(=O)COc2ccc(Br)cc2)CC1,17*,0,5,5,0,
C[C@@H]1CN([C@H](C)CO)C(=O)c2cc(-c3cccc(F)c3)cnc2O[C@@H]1CN(C)Cc1cccnc1,x,-1,x,x,x,
Cc1ccc(C(=O)OCC(=O)NC2CCCC2)cc1C,+,-2,2,2,i,
Cc1ccc(CC(=O)NC2CCCC2)cc1,x,x,x,x,x,HeLa tox=-5
CC(=O)c1cccc(NS(=O)(=O)c2ccc(N/C=C/C(=O)c3ccc(F)cc3)cc2)c1,i,x,2,12,x,
